From PubChem BioAssay (NCATS)
A number with no mark means an inactive call. Results filed as inconclusive are left out. Calls of active or inactive are those of the source. Unless noted, calls come from the whole dose curve; as a rule, active = well fitted curve in either direction with a large enough effect (not every such curve was filed as active); inconclusive = small, poorly fitted or top-dose-only effect, or another doubt; inactive = flat fitted curve, though single readings scatter.

How the values were obtained:
[1] = target: Lysosomal acid glucosylceramidase (Homo sapiens) (UniProt P04062); assay: Glucocerebrosidase-p2 (AID 348; in the data active = potency below about 10 µM; note: potency is the fitted concentration of half-maximal effect); conditions: purified GBA, blue fluorogenic substrate, 40 min
Lysosomal acid glucosylceramidase (Homo sapiens), sequence (P04062 whole entry, looked up): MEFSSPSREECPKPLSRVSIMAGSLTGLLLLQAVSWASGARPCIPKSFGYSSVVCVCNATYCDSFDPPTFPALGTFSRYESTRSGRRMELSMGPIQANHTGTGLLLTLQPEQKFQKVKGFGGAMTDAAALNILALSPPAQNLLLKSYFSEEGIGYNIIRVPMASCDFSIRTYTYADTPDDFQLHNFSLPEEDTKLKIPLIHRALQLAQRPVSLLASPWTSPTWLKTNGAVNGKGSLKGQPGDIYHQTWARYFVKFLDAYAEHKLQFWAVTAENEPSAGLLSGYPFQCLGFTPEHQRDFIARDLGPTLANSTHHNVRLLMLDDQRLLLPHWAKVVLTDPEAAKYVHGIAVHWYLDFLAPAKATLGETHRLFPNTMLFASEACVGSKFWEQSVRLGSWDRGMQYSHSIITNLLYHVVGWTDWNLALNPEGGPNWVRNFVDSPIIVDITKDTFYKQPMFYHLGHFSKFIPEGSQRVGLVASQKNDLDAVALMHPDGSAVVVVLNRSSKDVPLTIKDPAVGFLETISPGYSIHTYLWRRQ
In short: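 Normal human glucocerebrosidase (0.2 nM) with blue fluorogenic substrate (80 uM final) in citrate/phosphate pH 5.9 with 10mM sodium taurocholate, 0.01% tween-20; 40 min RT, NaOH/glycine stop; fluorescence Ex 365/Em 440; AC50 from a titration from 0.6 nM upwards.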

[2] = AP1 Signaling Pathway (AID 357); conditions: ME-180 AP-1-bla reporter, EGF-induced, beta-lactamase ratio, 5 h; at 7.69 µM (top of the series) unless noted;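 note: ME-180 reporter cells stimulated with EGF at its EC50 level; % is set by controls: 0 for no effect and ±100 for the full control effect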
In short: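 Cells are seeded overnight, exposed to compound titrations and an EC50 level of EGF for 5 hours at 37 °C, then loaded with CCF4 dye for 2.5 hours. Beta-lactamase activity under the AP-1 element is read as a blue/green ratio.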

[3] = target: Cytochrome P450 1A2 (Homo sapiens) (UniProt P05177); assay: p450-cyp1a2 (AID 410; calls by dose curve; note: potency is the fitted concentration of half-maximal effect); conditions: recombinant CYP1A2, luciferin-ME demethylation, luminescence; series mostly up to 57 µM
Cytochrome P450 1A2 (Homo sapiens), sequence (P05177 whole entry, looked up): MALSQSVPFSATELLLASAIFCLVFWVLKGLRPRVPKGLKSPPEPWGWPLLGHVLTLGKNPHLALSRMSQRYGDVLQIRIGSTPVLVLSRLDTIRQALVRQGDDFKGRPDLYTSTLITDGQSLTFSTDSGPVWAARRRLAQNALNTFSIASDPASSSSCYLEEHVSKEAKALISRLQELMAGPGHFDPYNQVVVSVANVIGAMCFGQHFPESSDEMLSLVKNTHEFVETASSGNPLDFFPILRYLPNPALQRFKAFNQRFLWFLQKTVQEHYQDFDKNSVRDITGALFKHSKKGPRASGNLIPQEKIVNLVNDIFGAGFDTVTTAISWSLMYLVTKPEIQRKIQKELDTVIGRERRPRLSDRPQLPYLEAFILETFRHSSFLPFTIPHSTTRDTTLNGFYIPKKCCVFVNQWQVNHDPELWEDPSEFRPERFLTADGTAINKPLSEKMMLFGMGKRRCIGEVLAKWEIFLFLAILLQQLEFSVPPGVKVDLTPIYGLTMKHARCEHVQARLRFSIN
In short: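 Read-out is luminescence from luciferin produced by CYP1A2 demethylation of Luciferin-ME (100uM, at Km). Detection reagent stopped the 60 min NADPH-dependent reaction; signals were normalized to 57 uM furafylline.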

[4] = NFAT Signaling Pathway (AID 444); conditions: Jurkat NFAT-bla M1, carbachol, beta-lactamase ratio, 5 h; at 7.69 µM (top of the series) unless noted;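 note: carbachol stimulus at about its EC50 of 1 µM final; % is set by controls: 0 for no effect and ±100 for the full control effect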
In short: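 Read-out: CCF4 FRET ratio (460 nm/530 nm) after 1 h RT dye loading, used for %activity and AC50 from titration series. Cells: Jurkat NFAT-β-lactamase/M1 line, treated with compound plus 1 uM carbachol for 5 h, 37 °C.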

[5] = Stat Signaling Pathway (AID 446); conditions: ME-180 SIE beta-lactamase reporter, IL-6 stimulated, 5 h; at 7.69 µM (top of the series) unless noted;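 note: ME-180 cervical cancer cells given 40 pM IL-6 alongside compound; SIE-controlled beta-lactamase reporter measured as 460/530 nm FRET emission ratio; % is set by controls: 0 for no effect and ±100 for the full control effect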
In short: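 Emission at 460 and 530 nm (excitation 405 nm) reports SIE-controlled beta-lactamase in ME-180 cells. Cells received compound with 40 pM IL-6 for 5 hrs at 37 C; data scaled between 300 pM IL-6 and 125 nM JAK-inhibitor controls.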

[6] = target: Glucocorticoid receptor (Homo sapiens) (UniProt P04150); assay: GR-GFP Redistribution (AID 450;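 active = compounds whose dose series gives a full or clear partial fitted curve of increased nuclear translocation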; note: potency is the fitted concentration of half-maximal effect); conditions: U2OS GR-GFP nuclear translocation, laser cytometry, 2 h
Glucocorticoid receptor (Homo sapiens), sequence (P04150 whole entry, looked up, the tested form may be a part): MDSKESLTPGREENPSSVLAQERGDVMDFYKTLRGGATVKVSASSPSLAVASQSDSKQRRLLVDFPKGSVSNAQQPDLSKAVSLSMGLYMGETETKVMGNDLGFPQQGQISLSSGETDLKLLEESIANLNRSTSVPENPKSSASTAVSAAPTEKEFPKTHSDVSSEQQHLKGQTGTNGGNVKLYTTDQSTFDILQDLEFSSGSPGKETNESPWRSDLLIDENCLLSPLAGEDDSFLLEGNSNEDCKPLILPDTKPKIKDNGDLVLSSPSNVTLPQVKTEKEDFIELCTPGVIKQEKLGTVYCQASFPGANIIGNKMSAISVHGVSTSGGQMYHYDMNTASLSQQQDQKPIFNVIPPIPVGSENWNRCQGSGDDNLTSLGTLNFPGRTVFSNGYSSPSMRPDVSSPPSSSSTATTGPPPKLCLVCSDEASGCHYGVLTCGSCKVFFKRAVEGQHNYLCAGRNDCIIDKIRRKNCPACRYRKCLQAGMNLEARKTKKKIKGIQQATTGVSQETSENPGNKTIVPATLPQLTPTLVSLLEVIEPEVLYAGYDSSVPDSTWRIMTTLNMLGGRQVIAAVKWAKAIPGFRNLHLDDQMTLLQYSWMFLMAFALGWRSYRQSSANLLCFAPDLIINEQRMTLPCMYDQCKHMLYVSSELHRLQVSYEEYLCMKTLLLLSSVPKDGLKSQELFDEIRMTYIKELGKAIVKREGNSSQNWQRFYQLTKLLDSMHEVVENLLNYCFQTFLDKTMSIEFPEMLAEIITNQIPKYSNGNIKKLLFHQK

[7] = target: Glucocorticoid receptor (Homo sapiens) (UniProt P04150); assay: GR-EFC Redistribution (AID 451; calls by dose curve; note: potency is the fitted concentration of half-maximal effect); conditions: CHO-K1 GR-EFC translocation, beta-gal luminescence, 2 h
In short: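 Translocation of GR-ED fusion to nuclear EA restores b-gal, read by luminescence after 1 h room-temperature detection. Engineered CHO-K1 biosensor cells, 1,000/well, exposed 2 h at 37 C to titrations up to 46 uM final.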

[8] = target: Mitogen-activated protein kinase 10 (Mus musculus) (UniProt Q61831); assay: JNK3 AlphaScreen Assay (AID 530); conditions: JNK3 lysate, c-Jun phosphorylation; series mostly up to 57.1 µM;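 note: kinase came from lysate of stimulated human HepG2 cells; signal reports phosphorylation of biotinylated GST-cJun 1-79 at Ser73 with 10 µM ATP; % is set by controls: 0 for no effect and ±100 for the full control effect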
In short: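 Kinase buffer: 20 mM Tris-HCl pH 7.6, 10 mM MgCl2, 1 mM DTT, 0.1 mM Na3VO4, 0.01% Tween-20; ATP 10 uM. Substrate biotin-GST-cJun(1-79), enzyme from activated HepG2 lysates. Detection by Ser73 phospho-antibody AlphaScreen.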

[9] = target: 3',5'-cyclic-AMP phosphodiesterase 4B (Homo sapiens) (UniProt Q07343); assay: qHTS Assay for Inhibitors of PDE-IV (AID 607; active = well fitted activation curve with a large enough effect in the main read-out, with a control signal flat, not every such curve was filed as active; note: % of control where 0% means no effect); conditions: HEK293 ACTOne CNG channel cells, membrane potential fluorescence; series mostly up to 22.9 µM
3',5'-cyclic-AMP phosphodiesterase 4B (Homo sapiens), sequence (Q07343 whole entry, looked up): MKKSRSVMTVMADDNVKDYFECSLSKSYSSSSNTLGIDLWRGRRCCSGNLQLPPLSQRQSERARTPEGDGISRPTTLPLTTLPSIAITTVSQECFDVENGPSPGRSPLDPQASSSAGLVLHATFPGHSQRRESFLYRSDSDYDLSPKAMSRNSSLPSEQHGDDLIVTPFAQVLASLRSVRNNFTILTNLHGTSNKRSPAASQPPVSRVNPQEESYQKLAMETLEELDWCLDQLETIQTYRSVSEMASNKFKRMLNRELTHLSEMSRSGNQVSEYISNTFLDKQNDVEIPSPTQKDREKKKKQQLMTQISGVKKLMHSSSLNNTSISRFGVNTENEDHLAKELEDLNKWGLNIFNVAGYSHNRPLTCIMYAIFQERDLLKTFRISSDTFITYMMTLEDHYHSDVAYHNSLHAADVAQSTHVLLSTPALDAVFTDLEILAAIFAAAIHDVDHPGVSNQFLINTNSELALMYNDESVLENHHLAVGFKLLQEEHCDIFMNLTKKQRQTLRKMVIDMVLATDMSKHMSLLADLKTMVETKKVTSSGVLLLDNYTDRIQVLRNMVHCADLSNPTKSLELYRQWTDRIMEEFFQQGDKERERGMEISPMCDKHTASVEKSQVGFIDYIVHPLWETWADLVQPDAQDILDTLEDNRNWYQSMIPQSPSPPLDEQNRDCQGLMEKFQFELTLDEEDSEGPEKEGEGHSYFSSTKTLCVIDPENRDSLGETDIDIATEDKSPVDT
In short: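 The readout is membrane depolarisation from a cAMP-sensing CNG channel, detected with a potential dye at ex 535/em 590. Cells were HEK293-derived (endogenous PDE-IV) at 1000 cells/well, titrated up to 22.9 uM final.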

[10] = Primary qHTS for small molecule stabilizers of the endoplasmic reticulum resident proteome: Secreted ER Calcium Modulated Protein (SERCaMP) assay (AID 1508630; active = well fitted curve in the direction sought with a large enough effect; an effect the other way counts as inactive or inconclusive; note: % is set by controls: 0 for no effect and ±100 for the full control effect); conditions: SH-SY5Y GLuc-SERCaMP (Gaussia luciferase released on ER calcium loss) secretion, thapsigargin, luminescence; series mostly up to 38.4 µM
In short: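 The SH-SY5Y reporter protocol was run at 3 concentrations up to 38.3 uM (primary) or 11 concentrations (follow-up): 16 h compound, 100 nM thapsigargin for 4 h, then extracellular luciferase luminescence.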

[11] = target: Cytochrome P450 3A4 (Homo sapiens) (UniProt P08684); assay: qHTS Assay for Activators of Cytochrome P450 3A4 (AID 885; active = well fitted curve in the direction sought with a large enough effect; an effect the other way counts as inactive or inconclusive; note: nearly all actives have a fitted effect of over 65% in size); conditions: recombinant CYP3A4, Luciferin-PPXE luminescence, 60 min; series mostly up to 57.1 µM
Cytochrome P450 3A4 (Homo sapiens), sequence (P08684 whole entry, looked up): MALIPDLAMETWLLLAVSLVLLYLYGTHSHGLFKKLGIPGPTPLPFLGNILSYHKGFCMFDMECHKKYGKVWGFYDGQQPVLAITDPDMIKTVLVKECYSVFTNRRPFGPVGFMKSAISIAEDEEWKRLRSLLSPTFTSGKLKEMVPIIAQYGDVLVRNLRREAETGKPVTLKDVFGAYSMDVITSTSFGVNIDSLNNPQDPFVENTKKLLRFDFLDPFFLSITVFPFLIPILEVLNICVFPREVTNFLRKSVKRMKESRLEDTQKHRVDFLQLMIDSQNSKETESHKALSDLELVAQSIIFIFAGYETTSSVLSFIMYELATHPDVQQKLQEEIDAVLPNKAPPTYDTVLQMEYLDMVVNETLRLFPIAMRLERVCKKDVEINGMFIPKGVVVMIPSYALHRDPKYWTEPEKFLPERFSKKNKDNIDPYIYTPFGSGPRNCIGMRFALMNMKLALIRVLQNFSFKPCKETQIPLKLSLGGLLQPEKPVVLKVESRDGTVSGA
In short: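 Activators are scored by enhanced luminescence from CYP3A4 conversion of luciferin-PPXE (25uM, equal to KM) to luciferin, after 60 min at RT with an NADPH-regenerating system.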

[12] = Confirmation and Secondary Assay for Modulators of Hemoglobin Beta Chain Splicing at IVS2 654 locus (AID 910; active = well fitted curve in the direction sought with a large enough effect; an effect the other way counts as inactive or inconclusive;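 note: HeLa cells stably carrying EGFP split by mutant beta-globin IVS2-654 intron; per-well total GFP intensity by laser scanning cytometry after 2-day treatment; % of control where 0% means no effect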); conditions: HeLa EGFP-654 splicing reporter, GFP fluorescence, 48 h; series mostly up to 38.3 µM
In short: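 Readout: per-well total peak green fluorescence (488 nm ex, 500–520 nm em) from objects 5–250 µm, reflecting correct splicing of an EGFP-654 reporter. Compounds were applied for 2 days at 37 °C to overnight-plated HeLa EGFP-654 cells; controls were DMSO and 500 nM IVS2-654 PNA.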

[13] = target: Ubiquitin carboxyl-terminal hydrolase 1 (Homo sapiens) (UniProt O94782); assay: Inhibitors of USP1/UAF1: Pilot qHTS (AID 504865; active = well fitted curve in the direction sought with a large enough effect; an effect the other way counts as inactive or inconclusive;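 note: rhodamine fluorescence freed from ubiquitin-rhodamine substrate followed over time; top concentration of the series differs between compounds; % is set by controls: 0 for no effect and ±100 for the full control effect; nearly all actives have a fitted effect of over 35% in size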); conditions: purified USP1/UAF1, Ub-rhodamine cleavage fluorescence; series mostly up to 54.9 µM
Ubiquitin carboxyl-terminal hydrolase 1 (Homo sapiens), sequence (O94782 whole entry, looked up): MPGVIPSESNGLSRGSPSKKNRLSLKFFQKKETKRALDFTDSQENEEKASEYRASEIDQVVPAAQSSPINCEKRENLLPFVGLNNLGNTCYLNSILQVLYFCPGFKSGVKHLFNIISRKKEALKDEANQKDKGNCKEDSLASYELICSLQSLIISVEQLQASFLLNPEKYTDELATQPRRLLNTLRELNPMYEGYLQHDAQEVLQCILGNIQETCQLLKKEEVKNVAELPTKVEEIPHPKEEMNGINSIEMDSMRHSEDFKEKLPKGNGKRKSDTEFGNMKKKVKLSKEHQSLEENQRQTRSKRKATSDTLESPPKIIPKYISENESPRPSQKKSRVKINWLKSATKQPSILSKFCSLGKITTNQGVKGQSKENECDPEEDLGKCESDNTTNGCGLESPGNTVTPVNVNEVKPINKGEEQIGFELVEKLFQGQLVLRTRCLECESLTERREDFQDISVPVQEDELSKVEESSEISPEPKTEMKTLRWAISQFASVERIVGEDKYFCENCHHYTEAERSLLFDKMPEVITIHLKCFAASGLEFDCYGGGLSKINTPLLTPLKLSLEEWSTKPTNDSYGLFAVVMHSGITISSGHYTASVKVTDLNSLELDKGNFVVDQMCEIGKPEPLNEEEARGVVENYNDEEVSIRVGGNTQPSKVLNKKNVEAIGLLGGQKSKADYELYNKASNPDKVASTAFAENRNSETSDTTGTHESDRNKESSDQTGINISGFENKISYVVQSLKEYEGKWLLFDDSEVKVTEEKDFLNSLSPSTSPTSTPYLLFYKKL
In short: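 USP1/UAF1 complex (1nM) preincubated with compound 15 min at room temperature, then Ub-Rho substrate (150nM final) added. Fluorescence read kinetically at 480/540 nm, 6 reads every 60 seconds. Buffer: 50mM HEPES pH 7.8, 0.5mM EDTA, 0.1 mg/ml BSA, 1mM TCEP, 0.01% Tween-20.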

[14] = Confirmation and Secondary Assay for Modulators of Hemoglobin Beta Chain Splicing at IVS2 705 locus (AID 930; active = well fitted curve in the direction sought with a large enough effect; an effect the other way counts as inactive or inconclusive;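 note: HeLa cells stably expressing the EGFP-705 splicing reporter; GFP fluorescence per well restored by corrected splicing of the IVS2-705 intron in EGFP; % of control where 0% means no effect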); conditions: HeLa EGFP-705 splicing reporter, GFP fluorescence, 48 h; series mostly up to 38.3 µM
In short: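 Stable HeLa line with EGFP disrupted by mutant beta-globin intron 2 (705). Overnight attachment, then 2 days of compound at 37C, 5% CO2. Signal: peak GFP intensity summed over objects 5-250 µm.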

[15] = target: Cytochrome P450 3A4 (Homo sapiens) (UniProt P08684); assay: qHTS Assay for Inhibitors and Substrates of Cytochrome P450 3A4 (AID 884; active = well fitted curve in the direction sought with a large enough effect; an effect the other way counts as inactive or inconclusive; note: potency is the fitted concentration of half-maximal effect; nearly all actives have a fitted effect of over 50% in size); conditions: recombinant CYP3A4, Luciferin-PPXE luminescence; series mostly up to 57.1 µM
In short: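 Luminescent readout of luciferin produced by CYP3A4 (20 nM) dealkylation of Luciferin-PPXE, 25 uM (its KM). NADPH-driven reaction ran 60 min at RT after 10 min compound preincubation; data scaled to 57 uM ketoconazole as 100% inhibition.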

[16] = target: Cytochrome P450 2C9 (Homo sapiens) (UniProt P11712); assay: qHTS Assay for Inhibitors and Substrates of Cytochrome P450 2C9 (AID 883; active = well fitted curve in the direction sought with a large enough effect; an effect the other way counts as inactive or inconclusive; note: potency is the fitted concentration of half-maximal effect; nearly all actives have a fitted effect of over 60% in size); conditions: recombinant CYP2C9, luciferin-H luminescence, 60 min; series mostly up to 57.1 µM
Cytochrome P450 2C9 (Homo sapiens), sequence (P11712 whole entry, looked up): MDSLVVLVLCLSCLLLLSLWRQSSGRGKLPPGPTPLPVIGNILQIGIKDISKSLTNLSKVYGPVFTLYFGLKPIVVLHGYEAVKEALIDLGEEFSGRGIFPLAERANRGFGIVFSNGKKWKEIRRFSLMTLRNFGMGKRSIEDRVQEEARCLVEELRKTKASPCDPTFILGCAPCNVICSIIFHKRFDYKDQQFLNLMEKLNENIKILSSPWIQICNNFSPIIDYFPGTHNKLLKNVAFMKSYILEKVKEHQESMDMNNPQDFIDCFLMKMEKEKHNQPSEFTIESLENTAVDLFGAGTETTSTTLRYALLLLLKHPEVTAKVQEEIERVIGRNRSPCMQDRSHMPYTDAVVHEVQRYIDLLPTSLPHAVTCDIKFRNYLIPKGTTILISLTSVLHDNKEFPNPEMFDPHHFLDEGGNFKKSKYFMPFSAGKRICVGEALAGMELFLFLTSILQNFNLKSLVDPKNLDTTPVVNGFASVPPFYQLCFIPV
In short: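 Turnover of Luciferin-H (100uM, KM) by 10nM human CYP2C9 was measured over 60 min at 37C with NADPH regeneration; inhibitors and some substrates reduce luminescence. Data normalized to sulphaphenazole 57uM.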

[17] = qHTS Assay for Identification of Small Molecule Agonists for Hypoxia Response Element Signaling Pathway (AID 914; active = well fitted activation curve with a large enough effect in the signal ratio, with a control signal flat, not every such curve was filed as active; the % refers to the signal ratio; note: % of control where 0% means no effect); conditions: ME-180 (cervical carcinoma) HRE-bla reporter, beta-lactamase ratio, CoCl2, 17 h; activation: stronger effect = higher value
In short: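 Reporter activity (beta-lactamase, CCF4 460nm/530nm ratio) in HRE-bla ME-180 cells is recorded after 17 h compound exposure with EC50 CoCl2 at 37 degrees Celsius. AC50 values come from titration data.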

[18] = target: Dual specificity protein kinase CLK4 (Homo sapiens) (UniProt Q9HAZ1); assay: qHTS Assay for Inhibitors of CDC-like Kinase 4 (ADP-FP Assay) (AID 1795; active = well fitted curve in the direction sought with a large enough effect; an effect the other way counts as inactive or inconclusive; note: % is set by controls: 0 for no effect and ±100 for the full control effect; nearly all actives have a fitted effect of over 60% in size); conditions: Transcreener ADP fluorescence polarization; series mostly up to 50 µM
Dual specificity protein kinase CLK4 (Homo sapiens), sequence (Q9HAZ1 whole entry, looked up): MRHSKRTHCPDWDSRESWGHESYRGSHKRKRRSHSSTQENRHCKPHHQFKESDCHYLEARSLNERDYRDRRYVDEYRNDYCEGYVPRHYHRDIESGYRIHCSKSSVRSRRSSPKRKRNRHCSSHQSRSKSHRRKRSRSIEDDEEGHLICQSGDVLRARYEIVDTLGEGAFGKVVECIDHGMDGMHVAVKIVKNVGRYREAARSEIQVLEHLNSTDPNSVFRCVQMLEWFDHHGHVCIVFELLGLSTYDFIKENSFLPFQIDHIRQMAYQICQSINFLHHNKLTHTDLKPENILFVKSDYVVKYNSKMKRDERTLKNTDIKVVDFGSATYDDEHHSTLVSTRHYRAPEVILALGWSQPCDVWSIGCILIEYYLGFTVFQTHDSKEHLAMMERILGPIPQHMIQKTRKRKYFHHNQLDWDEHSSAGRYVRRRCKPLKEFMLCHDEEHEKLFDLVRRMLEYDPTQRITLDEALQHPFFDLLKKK
In short: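 Recombinant human Clk4 (6.25 nM) phosphorylated RS repeat peptide (100 uM) with 1 uM ATP in Tris pH 7.5/MgCl2/EGTA/DTT/Triton buffer for one hour. ADP was quantified by Transcreener competitive fluorescence polarization against an ADP calibration curve.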

[19] = target: Cytochrome P450 2C19 (Homo sapiens) (UniProt P33261); assay: qHTS Assay for Inhibitors and Substrates of Cytochrome P450 2C19 (AID 899; active = well fitted curve in the direction sought with a large enough effect; an effect the other way counts as inactive or inconclusive; note: potency is the fitted concentration of half-maximal effect; nearly all actives have a fitted effect of over 60% in size); conditions: recombinant CYP2C19, luciferin-H EGE luminescence; series mostly up to 57.1 µM
In short: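 Reactions contain 5nM enzyme, 10uM Luciferin-H EGE (KM) and 50mM KPO4; compound preincubates 10 min at 37C, NADPH regeneration starts turnover for 60 min. Luminescence after detection reagent gives activity.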

Compound	Potency [1]	activity change, negative = inhibition [2]	Potency [3]	activity change, negative = inhibition [4]	activity, negative = inhibition [5]	Potency [6]	Potency [7]	Potency [8]	Potency [9]	outcome [10]	Potency [11]	Potency [12]	Potency [13]	outcome [14]	Potency [15]	Potency [16]	activation [17]	Potency [18]	Potency [19]
Cc1nc2cnc(Oc3ccccc3)nc2n(-c2ccccc2)c1=O	> 11.4 µM	-7.96%	10 µM (active)	9.01%	-3.48%	> 9.22 µM	> 46 µM	inactive	inactive	inactive									
c1cncc(-c2ccc3ncnc(N4CCNCC4)c3c2)c1	> 11.4 µM	8.97%	1.26 µM (active)	26.4%	0.928%	> 46 µM	> 46 µM	inactive	inactive	inactive	inactive	inactive	inactive						
N#Cc1cccc(-c2nc(Nc3ccccc3)c3ccccc3n2)c1	> 11.4 µM	3.06%	1.26 µM (active)	15.5%	8.9%	> 46 µM	> 46 µM	inactive		inactive		inactive	inactive	inactive					
N#Cc1cccc(-c2cc(NCc3cccnc3)ncn2)c1	> 11.4 µM	11.5%	0.0398 µM (active)	3.13%	-25.4%	> 46 µM	> 46 µM	inactive	inactive	inactive	inactive		inactive		2.51 µM (active)				
COc1ccc2[nH]cc(CCNc3ncncc3-c3ccc(C(=O)N(C)C)cc3)c2c1		-13.2%	20 µM (active)	5.64%	4.62%	> 46 µM	> 46 µM	inactive	inactive	inactive	inactive		inactive			0.398 µM (active)	11.5%	inactive	
COc1ccc(CNc2ccnc(-c3ccccc3Cl)n2)c(OC)c1		-21.2%	5.01 µM (active)	-26%	-16.2%	> 46 µM	> 46 µM	inactive	inactive	inactive	inactive				3.16 µM (active)		-15.3%	inactive	1.26 µM (active)
CN(C)c1ncc2nc(-c3ccc(F)cc3)c(=O)n(CCC#N)c2n1	> 11.4 µM	4.59%	1.26 µM (active)	8.55%	23.5%	> 9.22 µM	> 46 µM	inactive	inactive	inactive									
